Compound activity: PubChem, several laboratories
Sampled rows, rich in hits. Any-hit rate of the full collection: about 4.2%.
hcDAF-12 act: H. contortus DAF-12 nuclear receptor activators, primary screen, cell-based, luminescence, HEK293, lit1-tk-luc reporter. HEK293 hcDAF-12 lit1-tk-luc reporter; 0% DMSO, 100% Δ7-dafachronic acid. activation, % at 6.8 µM. 370,000 compounds, 1.4% hits. AID 652067, 2013;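 active = activation above the mean of all tested compounds plus 3 SD, cut at about 5.5% in these data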;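 also: 100% = response to 3 µM Δ7-dafachronic acid high control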
Wnt act: Wnt/beta-catenin pathway activators, primary screen, cell-based, plate reader, single point; Wnt/beta-catenin reporter cell assay, activator; activation, % at 9.35 µM; 300,000 compounds, 1.2% hits; in the data active = activation above about 30%, passing the limit was not always enough; inconclusive = no clear call, values can overlap the other calls;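 also: 0% = neutral control wells and 100% = positive control wells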
ssDAF-12 act: S. stercoralis DAF-12 nuclear receptor activators, primary screen, cell-based, luminescence, HEK293, GRIP1 co-expression, lit1-tk-luc | Nuclear hormone receptor DAF-12 (Strongyloides stercoralis) | HEK293 ssDAF-12/GRIP1 lit1-tk-luc reporter; % of 3 µM dafachronic acid response | activation, % at 6.8 µM | 370,000 compounds, 1% hits;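 active = activation above the mean over all tested compounds plus 3 SD, cut at about 0.9% in these data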;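 also: 0% = DMSO-only wells and 100% = 3 µM delta7-dafachronic acid wells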
esBAF inh: Bmi1 luciferase reporter increase in mESCs, primary screen, esBAF inhibitor project, mouse ES cells, Bmi1 luciferase knock-in, single point; AID 602393, 2012; 350,000 compounds, 2% hits; reporter increase, % at 12.5 µM; 24 h; 100% = twice the neutral-well signal; in the data active = activation above about 40%; inconclusive = no clear call, values can overlap the other calls;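 also: 0% = median of the plate's neutral control wells and 100% = double that signal; a rise in the Bmi1 reporter signal indicates esBAF inhibition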
DAX1 inh: DAX1 (NR0B1) inhibitors on StAR promoter, primary screen, cell-based, luminescence, SF-1 (NR5A1), full-length DAX-1; AID 652010, 2013; inhibition, % at 6.8 µM; 370,000 compounds, 1.1% hits; HEK293T StAR-luciferase reporter, SF-1/DAX-1 repression relief;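 active = inhibition above the mean over all tested compounds plus 3 SD, cut at about 3.6% in these data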;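 also: 0% = DAX-1 cells with DMSO and 100% = cells lacking DAX-1 with DMSO; higher inhibition means more luminescence from relief of DAX-1 repression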
hgDAF12 agonist: H. glycines DAF-12 receptor agonists, primary screen, cell-based, luminescence, HEK293, GAL4 fusion, UAS-luciferase | Nuclear hormone receptor DAF-12 (Heterodera glycines), GAL4 fusion | HEK293 GAL4-hgDAF12 UAS-luciferase reporter, agonist luminescence; normalized to butyrate control | activation, % at 6.8 µM | 370,000 compounds, 1.8% hits;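 active = activation above a cutoff set at the mean of all screened compounds plus 3 SD, cut at about 10% in these data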;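 also: 0% = DMSO wells and 100% = sodium butyrate wells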
* hit, by the source's call; ? = inconclusive; nt = no result given.

SMILES	hcDAF-12 act	Wnt act	ssDAF-12 act	esBAF inh	DAX1 inh	hgDAF12 agonist
CC1=NCCc2c1[nH]c1ccccc21	6.3*	-1	1.0*	3	0	-1
NC(=S)N/N=C/c1coc2ccccc2c1=O	0	-4	1.2*	nt	0	3
CN(C)C(=O)[C@@H]1[C@@H](CO)[C@@H]2Cn3c(cccc3=O)[C@H]1N2CC1CC1	nt	nt	nt	-2	nt	nt
CC1=Nc2ccccc2/C1=C/c1c(O)n(C)c(=O)[nH]c1=O	6.4*	-1	1	-2	0	2
CC(=O)Nc1ccc(C2CN(C)CC2C(=O)c2ccc(Cl)cc2)cc1 (stereo unspecified)	0	0	-1	nt	4.2*	1
COC(=O)[C@@H]1[C@@H](CO)[C@@H]2Cn3c(ccc(-c4ccccc4)c3=O)[C@H]1N2CCc1ccccc1	nt	nt	nt	-2	nt	nt
CN1[C@@H]2c3cccc(=O)n3C[C@H]1[C@H](CO)[C@H]2C(=O)NCC1CC1	nt	nt	nt	0	nt	nt
COc1cccc2c1C(=O)c1c(O)c3c(c(O)c1C2=O)CC(O)(C(C)=NO)CC3OC1CC(N)C(O)C(C)O1 (stereo unspecified)	5	0	1.9*	nt	-3	3
O=C1NC(=O)C(=Cc2coc3ccccc3c2=O)C(=O)N1	2	0	-1	nt	0	-1
CC=Cc1ccc2n(c1=O)C[C@H]1[C@H](CO)[C@@H](C(=O)N(C)C)[C@@H]2N1C (mixture of isomers)	nt	nt	nt	-4	nt	nt
COC(=O)[C@@H]1[C@@H](CO)[C@@H]2Cn3c(ccc(-c4ccccc4)c3=O)[C@H]1N2C(=O)c1ccccc1F	nt	nt	nt	-4	nt	nt
COc1cc(CC2C(=O)N(C)C(=O)N(C)C2=O)ccc1OCc1ccccc1	1	28	-2	46*	1	5
CC(C)(C)n1nnnc1C1CN=C(c2ccccc2)c2ccccc2N1 (stereo unspecified)	1	nt	-1	nt	1	11*
COC(=O)C1=Nc2ccccc2/C1=C\c1c(O)n(-c2cc(OC)ccc2OC)c(=O)[nH]c1=O	5.8*	-1	-1	nt	0	3
Cc1ccc(OP2(=O)Nc3cc(C)c(C)cc3S2)cc1 (stereo unspecified)	5.7*	-5	1	?	1	4
O=C(O)[C@H]1[C@H](CO)[C@H]2Cn3c(ccc(-c4ccncc4)c3=O)[C@@H]1N2S(=O)(=O)c1ccccc1F	nt	nt	nt	-1	nt	nt
CCOC(=O)CC(SP1(=S)OCC2(CC=CCC2)CO1)C(=O)OCC (stereo unspecified)	1	28	-1	-2	3.9*	-3
CN1CCc2c([nH]c3ccccc23)C1	5	-1	-1	7	-1	7
CCOC(=O)[C@]12Cc3cc4ccccc4cc3[C@H]1N(Cc1ccccc1)C(=O)c1cc(OC)ccc12	0	-9	-1	nt	3.7*	5
CC(C)(C)n1nnnc1C1CN=C(c2ccccc2)c2cc(Cl)ccc2N1 (stereo unspecified)	-2	nt	-1	nt	0	2
COC(=O)[C@@H]1[C@@H](CO)[C@@H]2Cn3c(ccc(-c4ccccc4F)c3=O)[C@H]1N2CC1CCCC1	nt	nt	nt	3	nt	nt
O=C(O)[C@H]1[C@H](CO)[C@H]2Cn3c(ccc(-c4cccnc4)c3=O)[C@@H]1N2S(=O)(=O)c1ccccc1F	nt	nt	nt	-9	nt	nt
CN(C)C(=O)Oc1ccc(OCc2nc3ccccc3[nH]2)cc1	3	-4	0	nt	3	11*
COc1ccc(N=Nc2c(O)[nH]c(=S)[nH]c2=O)cc1	2	25	-1	nt	3.9*	8
O=C(O)[C@H]1[C@H](CO)[C@H]2Cn3c(ccc(C4=CCCCC4)c3=O)[C@@H]1N2C(=O)Cc1ccccn1	nt	nt	nt	-1	nt	nt
COC(=O)[C@@H]1[C@@H](CO)[C@@H]2Cn3c(cccc3=O)[C@H]1N2C(=O)C1CCC1	nt	nt	nt	-2	nt	nt
